Source: PubChem BioAssay (Broad Institute)
This excerpt belongs to a sample that is enriched for hits.
IDE exosite inh: insulin-degrading enzyme (human) exo-site inhibition. P14735. purified IDE, FL-6b probe fluorescence polarization; active compounds read low. z-score at 20 µM. 17,000 tested, 6.3% active;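 active = z-score of -3 or lower, meaning strong loss of probe binding signal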;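 note: His-tagged human IDE residues 42-1019 made in E. coli with 30 nM FL-6b probe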
* hit, by the source's call; ! = repeats disagree.

Cc1ccccc1-c1ccc(C2[C@@H]3CN(Cc4cccnc4)C[C@H]2N3)cc1 (some centres not stated) was read as IDE exosite inh -13.9*.
Screening O=C(Nc1ccccc1F)N1CCCCN2[C@H](CO)[C@H](c3ccc(/C=C/c4ccccc4)cc3)[C@@H]2C1 returned IDE exosite inh -3.89*.
Screening Cc1cccc(-c2ccc([C@@H]3[C@@H](CO)N4CCCCN(C(=O)NC(C)C)C[C@@H]34)cc2)c1 returned IDE exosite inh -5.51*.
For O=C(C1CCOCC1)N1C[C@@H]2N[C@H](C1)C2c1ccc(-c2cncnc2)cc1 (some centres not stated) the results were IDE exosite inh 3.12.
Screening COCC(=O)N1CCCCN2[C@H](CO)[C@@H](c3ccc(-c4ccccc4)cc3)[C@@H]2C1 returned IDE exosite inh -0.528.
`CCCNC(=O)N1CC(=O)N2[C@H](C1)[C@@H](c1ccc(-c3cccc(C)c3)cc1)[C@@H]2CO` gave IDE exosite inh -15.5*.
Screening N#C[C@@H]1[C@H](c2ccc(-c3ccccc3F)cc2)[C@@H](CO)N1C(=O)C1CCC1 returned IDE exosite inh -0.297.
COc1ccc(CN2C[C@@H](O)COC[C@H]3O[C@@H](CC(=O)N(C)C)CC[C@@H]32)cc1 was read as IDE exosite inh -0.757.
For COc1ccccc1NC(=O)N1CC(=O)N2[C@H](CO)[C@H](c3ccc(-c4cccc(C)c4)cc3)[C@@H]2C1 the results were IDE exosite inh -3.71*.
CN1C(=O)c2cc(NC(=O)Cc3cccs3)ccc2OC[C@H]2O[C@@H](CC(=O)NCCCN3CCOCC3)CC[C@@H]21 was read as IDE exosite inh -0.503.
`CCCNC(=O)N[C@@H]1C=C[C@H](CC(=O)N2CCN(C)CC2)O[C@H]1CO` gave IDE exosite inh 0.511.
Screening Cc1noc(C)c1S(=O)(=O)Nc1ccc2c(c1)CC(=O)N([C@H](C)CO)C[C@H](C)[C@@H](CN(C)Cc1ccc(Oc3ccccc3)cc1)O2 returned IDE exosite inh -3.57*.
Screening Cc1ccc(S(=O)(=O)N2[C@@H]3CNC[C@H]2C3c2ccc(-c3cccc(C)c3)cc2)cc1 (some centres not stated) returned IDE exosite inh 1.08.
Screening C[C@@H]1CN([C@H](C)CO)C(=O)c2cc(C#Cc3ccccc3)cnc2O[C@H]1CN(C)C(=O)c1ccccc1 returned IDE exosite inh -2.16.
`COc1cccc(C#Cc2ccc([C@H]3[C@@H](CO)N(C(=O)C4CC4)[C@H]3C#N)cc2)c1` gave IDE exosite inh 1.04.
For COCC(=O)Nc1ccc2c(c1)C(=O)N(C)[C@@H]1CC[C@H](CC(=O)NCCCN(C)C)O[C@H]1CO2 the results were IDE exosite inh -3.32*.
For CCCN(C[C@H]1[C@H](c2ccccc2)[C@@H](CO)N1C(C)=O)C(=O)NC(C)C the results were IDE exosite inh 4.89.
`CC(C)C#Cc1ccc([C@H]2[C@@H](C#N)N(C(=O)c3cccc(F)c3)[C@@H]2CO)cc1` gave IDE exosite inh -0.233.
Screening O=C(c1cnccn1)N1CC(=O)N2[C@H](CO)[C@H](c3ccc(C#CCc4ccccc4)cc3)[C@H]2C1 returned IDE exosite inh -1.3.
Screening O=C(c1cnccn1)N1CC(=O)N2[C@@H](CO)[C@H](c3ccc(-c4cccc(F)c4)cc3)[C@@H]2C1 returned IDE exosite inh -2.26.
For Cn1cnc(S(=O)(=O)N2CCCCN3[C@H](CO)[C@H](c4ccc(-c5ccccc5F)cc4)[C@@H]3C2)c1 the results were IDE exosite inh -1.2.
For CN(C)CC(=O)N1[C@H](CO)[C@H](c2ccc(C#CC3CCCCC3)cc2)[C@@H]1C#N the results were IDE exosite inh 1.19.
For CC(=O)N1[C@H](CO)[C@H](c2ccc(-c3cccnc3)cc2)[C@H]1CNC(=O)C1CC1 the results were IDE exosite inh 1.02.
For O=C(CCN1CCCCC1)N[C@H]1CC[C@@H](CC(=O)N2CCC(Cc3ccccc3)CC2)O[C@H]1CO the results were IDE exosite inh -0.248.
Screening Cc1ccccc1-c1ccc([C@@H]2[C@H]3CN(S(C)(=O)=O)CC(=O)N3[C@H]2CO)cc1 returned IDE exosite inh -5.1*.
COCC(=O)N1CC(=O)N2[C@H](CO)[C@H](c3ccc(C#CC4CC4)cc3)[C@H]2C1 was read as IDE exosite inh 0.221.
Screening COc1cccc(C#Cc2ccc([C@@H]3[C@@H](C#N)N(C(=O)C4CCC4)[C@@H]3CO)cc2)c1 returned IDE exosite inh 4.17.
Screening OC[C@@H]1[C@H](c2ccc(-c3ccncc3)cc2)[C@@H]2CN(Cc3ccccn3)CCCCN12 returned IDE exosite inh 4.1.
Screening Cc1ccccc1-c1ccc([C@@H]2[C@H]3CN(C(=O)c4cccnc4)CCCCN3[C@H]2CO)cc1 returned IDE exosite inh -7.33*.
`O=C(CCN1CCCCC1)N[C@H]1CC[C@@H](CCn2cc(-c3cccc(F)c3)nn2)O[C@H]1CO` gave IDE exosite inh 0.214.
For CCCNC(=O)N1CC(=O)N2[C@H](CO)[C@H](c3ccc(C#Cc4cccc(OC)c4)cc3)[C@@H]2C1 the results were IDE exosite inh -2.05.
For N#C[C@H]1[C@H](c2ccc(-c3cccnc3)cc2)[C@@H](CO)N1C(=O)C1CCOCC1 the results were IDE exosite inh 0.797.
